The record followed here is PubChem BioAssay.

Assay [1] can be described thus: antimalarial activity against Dd2 strain (AID 2302;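 active = growth inhibition above 50% at the single 2 µM test dose, taken to imply half-maximal potency below 2 µM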;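 note: 0% = DMSO untreated growth and 100% = chloroquine plus artemisinin killed control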). To be noted: P. falciparum Dd2 in RBCs, LDH growth readout, 72 h; at 2 µM; stronger effect = higher value.
Assay [2] in a line: human hepatoma cell viability loss – ATP luminescence, cytotoxicity control for P. falciparum antimalarial project, primary screen (AID 2303;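 active = inhibition above 50%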;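 note: 0% = DMSO wells and 100% = digitonin-killed cells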). The following applies: HepG2 viability, 24-48 h, at 10 µM, stronger effect = higher value.
Assay [3] deals with L-lactate dehydrogenase (Plasmodium falciparum (isolate CDC / Honduras)) (UniProt Q27743). Kind of assay: PfLDH activity inhibition – cell lysate, 3D7 strain, counter-screen for P. falciparum growth inhibition project (AID 2304).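 Note: 0% = vehicle and 100% = reference inhibitor.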 The following applies: P. falciparum 3D7 crude extract, LDH APAD/NBT absorbance; at 2 µM; stronger effect = higher value. In general terms: A counterscreen serves to expose hits that act by an unwanted route or on another target.
Sequence of L-lactate dehydrogenase (Plasmodium falciparum (isolate CDC / Honduras)) (Q27743 whole entry, looked up): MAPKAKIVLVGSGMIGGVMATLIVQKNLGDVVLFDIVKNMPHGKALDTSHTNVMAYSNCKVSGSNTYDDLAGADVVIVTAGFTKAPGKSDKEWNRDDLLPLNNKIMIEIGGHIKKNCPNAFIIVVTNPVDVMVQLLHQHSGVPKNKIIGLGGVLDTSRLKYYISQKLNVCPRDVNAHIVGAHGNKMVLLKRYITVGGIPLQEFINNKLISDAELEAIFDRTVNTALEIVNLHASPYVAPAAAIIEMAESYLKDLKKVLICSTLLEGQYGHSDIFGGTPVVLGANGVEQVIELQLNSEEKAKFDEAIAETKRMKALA

Assay [4] in a line: inhibition of 3D7 malaria parasite growth – strain 3D7 (AID 2306).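 Note: 0% = DMSO wells and 100% = chloroquine plus artemisinin control wells.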 To be noted: P. falciparum 3D7 erythrocytic growth, LDH absorbance, 72 h; at 2 µM; stronger effect = higher value.
Assay [5] deals with Calcium-dependent protein kinase 1 (Plasmodium falciparum (isolate 3D7)) (UniProt P62344). Kind of assay: PfCDPK1 kinase inhibitors, biochemical, TCAMS library (AID 1159585; cut-off not given, nearly all actives have IC50 up to about 0.98 µM;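 note: inhibitors leave more ATP so luminescence rises with inhibition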). To be noted: recombinant PfCDPK1, Kinase-Glo ATP depletion luminescence.
Sequence of Calcium-dependent protein kinase 1 (Plasmodium falciparum (isolate 3D7)) (P62344 whole entry, looked up): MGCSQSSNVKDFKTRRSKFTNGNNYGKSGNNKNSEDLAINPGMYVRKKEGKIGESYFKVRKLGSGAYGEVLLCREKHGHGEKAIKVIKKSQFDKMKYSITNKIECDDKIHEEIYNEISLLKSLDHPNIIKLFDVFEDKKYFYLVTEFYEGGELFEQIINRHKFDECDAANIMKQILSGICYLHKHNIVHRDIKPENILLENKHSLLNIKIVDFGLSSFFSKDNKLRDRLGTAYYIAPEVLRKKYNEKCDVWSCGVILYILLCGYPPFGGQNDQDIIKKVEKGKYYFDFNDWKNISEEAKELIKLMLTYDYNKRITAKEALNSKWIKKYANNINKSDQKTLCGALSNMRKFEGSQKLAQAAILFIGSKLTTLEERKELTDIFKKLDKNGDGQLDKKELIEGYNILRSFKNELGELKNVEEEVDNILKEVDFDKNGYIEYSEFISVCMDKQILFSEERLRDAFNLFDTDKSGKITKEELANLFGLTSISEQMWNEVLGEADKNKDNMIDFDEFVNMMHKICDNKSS
For assay [6], the target named is Plasmodium falciparum protein kinase 6 (PK6, PF3D7_1337100) (UniProt Q8IDW1). Kind of assay: PfPK6 kinase inhibitors, biochemical, TCAMS library (AID 1159586). To be noted: recombinant PfPK6, Kinase-Glo ATP depletion luminescence. On the technique in general: Kinase-Glo measures the ATP left after a reaction by luminescence.
Sequence of Plasmodium falciparum protein kinase 6 (PK6, PF3D7_1337100) (Q8IDW1 1-305): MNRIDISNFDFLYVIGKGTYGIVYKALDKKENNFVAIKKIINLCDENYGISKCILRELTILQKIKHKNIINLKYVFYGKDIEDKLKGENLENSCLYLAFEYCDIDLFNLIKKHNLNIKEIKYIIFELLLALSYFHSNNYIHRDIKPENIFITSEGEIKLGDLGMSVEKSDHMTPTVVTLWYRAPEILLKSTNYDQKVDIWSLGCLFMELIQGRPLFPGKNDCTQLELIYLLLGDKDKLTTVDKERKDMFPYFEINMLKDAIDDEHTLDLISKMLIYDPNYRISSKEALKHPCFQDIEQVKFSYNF
Assay [7] has as its target Protein kinase 7 (PK7), Plasmodium falciparum 3D7 (PF3D7_0213400) (UniProt Q7YTF7). The assay is described as follows: inhibition of Plasmodium PK7 catalytic activity – biochemical, TCAMS antimalarial set, Kinase-Glo luminescence (AID 1159587). The following applies: recombinant PfPK7, Kinase-Glo ATP depletion luminescence.
Assay [8] addresses Calcium-dependent protein kinase 4 (Plasmodium falciparum (isolate 3D7)) (UniProt Q8IBS5). The assay is described as follows: PfCDPK4 kinase inhibitors, biochemical, TCAMS library (AID 1159588; cut-off not given, nearly all actives have IC50 up to about 0.91 µM). To be noted: recombinant PfCDPK4, Kinase-Glo ATP depletion luminescence.

Unmarked numbers belong to inactive results. For some assays here: Entries with a potency or affinity are not part of this list. The source made the active and inactive calls. Unless noted, the rule behind the calls is not given here.

Sequence of Protein kinase 7 (PK7), Plasmodium falciparum 3D7 (PF3D7_0213400) (Q7YTF7 1-343): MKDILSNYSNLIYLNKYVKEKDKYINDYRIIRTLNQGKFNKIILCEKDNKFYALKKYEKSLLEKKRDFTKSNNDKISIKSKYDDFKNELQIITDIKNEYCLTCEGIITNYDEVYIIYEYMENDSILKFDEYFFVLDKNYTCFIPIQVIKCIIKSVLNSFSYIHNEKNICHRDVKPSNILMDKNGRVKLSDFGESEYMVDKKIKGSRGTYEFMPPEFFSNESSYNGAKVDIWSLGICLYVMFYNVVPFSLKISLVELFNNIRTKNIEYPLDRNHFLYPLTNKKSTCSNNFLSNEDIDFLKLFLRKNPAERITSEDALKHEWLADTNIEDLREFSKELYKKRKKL
Sequence of Calcium-dependent protein kinase 4 (Plasmodium falciparum (isolate 3D7)) (Q8IBS5 whole entry, looked up): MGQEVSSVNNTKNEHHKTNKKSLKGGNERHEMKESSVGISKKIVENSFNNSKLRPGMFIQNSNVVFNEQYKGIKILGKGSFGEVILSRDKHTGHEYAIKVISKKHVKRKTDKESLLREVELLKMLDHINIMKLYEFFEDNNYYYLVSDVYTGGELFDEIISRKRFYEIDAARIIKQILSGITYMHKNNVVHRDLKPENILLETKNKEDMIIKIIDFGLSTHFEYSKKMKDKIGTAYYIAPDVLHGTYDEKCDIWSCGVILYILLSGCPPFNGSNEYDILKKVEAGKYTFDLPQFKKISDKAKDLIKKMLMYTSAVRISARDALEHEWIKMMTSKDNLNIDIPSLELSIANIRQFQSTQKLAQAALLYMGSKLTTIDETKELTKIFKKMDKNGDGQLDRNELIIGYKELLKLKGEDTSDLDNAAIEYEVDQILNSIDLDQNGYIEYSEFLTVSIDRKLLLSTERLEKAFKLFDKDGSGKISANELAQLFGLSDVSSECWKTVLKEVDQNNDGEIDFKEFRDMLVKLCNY

As to `CC(C)c1cc2c(ccc3nc(N)nc(N)c32)o1`, the growth inhibition in assay [1] was 37%; in assay [4], 99% (active). Besides, the values for the inhibition in assay [2] and in assay [3] were 66% (active) and 3%, respectively. In addition, the outcome in assay [5], in assay [6], in assay [7] and in assay [8] was inactive.
For `CN1CCN(c2ccc(Nc3ncc([N+](=O)[O-])c(Nc4ccccc4O)n3)cc2)CC1`, the growth inhibition in assay [1] is 97% (active); in assay [4] it was 100% (active). For the same compound, the figures for the inhibition in assay [2] and in assay [3] were 98% (active) and -3%, respectively. The outcome in assay [5], in assay [6], in assay [7] and in assay [8] was inactive.
With `CCOC(=O)c1ccc(NC(=O)c2ccccc2C(=O)O)cc1`, the growth inhibition in assay [1] was 0%; in assay [4] it was 92% (active). The inhibition in assay [2] is 2%; in assay [3], -3%. Also, the outcome in assay [5], in assay [6], in assay [7] and in assay [8] was inactive.
In the case of `COc1ccc([C@@]23Oc4cc(OC)cc(OC)c4[C@]2(O)C2(CC3c3ccccc3)SCCCS2)cc1` (some centres not stated), the growth inhibition is 97% (active) in assay [1] and 96% (active) in assay [4]. For the same compound, the inhibition was 39% in assay [2] and -10% in assay [3]. The outcome in assay [5], in assay [6], in assay [7] and in assay [8] was inactive.
`Cc1cc(NC(=O)Nc2ccc(C(C)C)cc2)c2ccccc2n1`: the figures for the growth inhibition in assay [1] and in assay [4] were 16% and 99% (active), respectively. The inhibition in assay [2] was 7%; in assay [3] it was -1%. Besides, the outcome in assay [5], in assay [6], in assay [7] and in assay [8] was inactive.
As to `O=C(/C=C/c1ccc(Cl)c(Cl)c1)NCC1CCN(Cc2ccc(O)cc2)CC1`, the growth inhibition in assay [1] was -3%; in assay [4] it was 98% (active). The inhibition in assay [2] is 4%; in assay [3], 6%. In addition, the outcome in assay [5], in assay [6], in assay [7] and in assay [8] was inactive.
For the compound `O=C(Nc1cccc(-c2cccc(-c3nc4ccccc4[nH]3)c2)c1)c1ccoc1`, the values for the growth inhibition in assay [1] and in assay [4] were 36% and 85% (active), respectively. Besides, the inhibition is 19% in assay [2] and 5% in assay [3]. In addition, the result in assay [5], in assay [6], in assay [7] and in assay [8] was inactive.
`O=c1cc(NCCCNCc2cc3ccccc3s2)[nH]c2ccccc12`: the growth inhibition in assay [1] is -3%; in assay [4], 89% (active). Further, the inhibition was 3% in assay [2] and -1% in assay [3]. For the same compound, the outcome in assay [5], in assay [6], in assay [7] and in assay [8] was inactive.
`CC(=O)NCCCCC1NC2(C(=O)N(Cc3ccc(C(C)(C)C)cc3)c3ccccc32)C2C(=O)N(C3CCCCC3)C(=O)C12` (configuration not stated): the results for the growth inhibition in assay [1] and in assay [4] were 71% (active) and 91% (active), respectively. Further, the values for the inhibition in assay [2] and in assay [3] were -2% and -3%, respectively. Moreover, the result in assay [5], in assay [6], in assay [7] and in assay [8] was inactive.
As to `Cc1cc(N2CCCC2)nc(Nc2ccc(NC(=O)Cc3ccccc3)cc2)n1`, the growth inhibition in assay [1] is 72% (active); in assay [4] it was 102% (active). In addition, the values for the inhibition in assay [2] and in assay [3] were 71% (active) and -4%, respectively. Besides, the result in assay [5], in assay [6], in assay [7] and in assay [8] was inactive.
With `Cc1cccc2[nH]c(-c3ccc(-c4ccc(NC(=O)Nc5cccc(C#N)c5)cc4)s3)nc12`, the results for the growth inhibition in assay [1] and in assay [4] were 100% (active) and 101% (active), respectively. Besides, the values for the inhibition in assay [2] and in assay [3] were 33% and -6%, respectively. Besides, the outcome in assay [5], in assay [6], in assay [7] and in assay [8] was inactive.
Regarding `CCCn1c(=N)c(C(=O)NCCc2ccccc2)cc2c(=O)n3cccc(C)c3nc21`, the growth inhibition in assay [1] was 64% (active); in assay [4] it was 100% (active). In addition, the inhibition in assay [2] was 8%; in assay [3], 2%. Also, the result in assay [5], in assay [6], in assay [7] and in assay [8] was inactive.
Turning to `O=C(NCCc1ccc(F)cc1)c1ccc(N2CCN(c3ccncc3)CC2)nc1`, the figures for the growth inhibition in assay [1] and in assay [4] were 3% and 88% (active), respectively. For the same compound, the results for the inhibition in assay [2] and in assay [3] were 1% and -4%, respectively. Besides, the result in assay [5], in assay [6], in assay [7] and in assay [8] was inactive.
For the compound `NC(=O)c1cccc(CN2Cc3ccccc3OC3(CCN(Cc4c[nH]c5cnccc45)CC3)C2)c1`, the growth inhibition in assay [1] is 2%; in assay [4] it was 94% (active). The inhibition in assay [2] is 9%; in assay [3], -2%. The result in assay [5], in assay [6], in assay [7] and in assay [8] was inactive.
On to `CSc1nc2nc(C)c(Cc3cccc(F)c3)c(C)n2n1`, for which the growth inhibition was 45% in assay [1] and 87% (active) in assay [4]. Moreover, the inhibition is 3% in assay [2] and 0% in assay [3]. The outcome in assay [5], in assay [6], in assay [7] and in assay [8] was inactive.
In the case of `NC(=O)C1CCN(Cc2ccc(-c3ccc(-c4nc5ccc(F)cc5[nH]4)cc3)cc2)CC1`, the growth inhibition in assay [1] is 100% (active); in assay [4] it was 101% (active). In addition, the inhibition is 12% in assay [2] and 7% in assay [3]. Also, the outcome in assay [5], in assay [6], in assay [7] and in assay [8] was inactive.
Regarding `O=C(/C=C/c1cccc(OC(F)(F)F)c1)NCCCCCN1CCC(c2c[nH]c3ccccc23)CC1`, the growth inhibition was 13% in assay [1] and 93% (active) in assay [4]. Further, the figures for the inhibition in assay [2] and in assay [3] were 27% and -6%, respectively. For the same compound, the outcome in assay [5], in assay [6], in assay [7] and in assay [8] was inactive.
`NCCCCNc1cc(-c2ccnc(Nc3cccc(Cl)c3)n2)ccn1`: the growth inhibition was 91% (active) in assay [1] and 94% (active) in assay [4]. Also, the figures for the inhibition in assay [2] and in assay [3] were 46% and 1%, respectively. The result in assay [5], in assay [6], in assay [7] and in assay [8] was inactive.
For the compound `CCCCCN(C(=O)Nc1cc(C(F)(F)F)cc(C(F)(F)F)c1)C(C)c1nc2ccccc2c(=O)n1CC` (configuration not stated), the growth inhibition is 101% (active) in assay [1] and 100% (active) in assay [4]. The figures for the inhibition in assay [2] and in assay [3] were -3% and 3%, respectively. For the same compound, the result in assay [5], in assay [6], in assay [7] and in assay [8] was inactive.

One may read the inhibition as the drop in the measured response relative to a control, in per cent.
